An excerpt weighted towards active compounds, which were near 12% of everything screened.
ALDH1A1 inh: ALDH1A1 (human) enzyme inhibition; Purified ALDH1A1, NADH fluorescence, propionaldehyde substrate; Potency, µM (titrated, usually from 75.3 µM), without a hit: at the highest dose activity, negative = inhibition, most hits filed as inhibitors; 7.3% of 220,000 active; active means well fitted inhibition curve with a large enough effect, not every such curve was filed as active; inconclusive means small, poorly fitted or top-dose-only effect, or another doubt; inactive means no such curve, though single readings can be large or run the other way;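 further: plate controls were no enzyme wells and a reference inhibitor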
Target sequence (P00352 whole entry, looked up): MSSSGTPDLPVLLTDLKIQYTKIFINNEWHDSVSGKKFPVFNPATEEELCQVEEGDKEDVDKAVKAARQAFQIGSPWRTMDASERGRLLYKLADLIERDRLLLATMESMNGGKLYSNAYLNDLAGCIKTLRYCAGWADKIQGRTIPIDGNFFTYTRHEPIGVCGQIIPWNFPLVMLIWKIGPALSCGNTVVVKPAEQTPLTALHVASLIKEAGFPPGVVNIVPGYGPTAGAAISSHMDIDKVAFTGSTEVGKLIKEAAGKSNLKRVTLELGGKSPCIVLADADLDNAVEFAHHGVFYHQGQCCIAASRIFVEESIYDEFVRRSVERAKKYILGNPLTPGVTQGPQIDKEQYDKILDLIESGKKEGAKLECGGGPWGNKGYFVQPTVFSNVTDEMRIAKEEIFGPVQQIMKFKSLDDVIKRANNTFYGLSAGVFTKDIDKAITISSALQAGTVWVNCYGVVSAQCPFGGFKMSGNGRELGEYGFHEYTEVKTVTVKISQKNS
Gal4-VP16 FLuc: counter-screen for ROR gamma inhibitors: Gal4-VP16 reporter | AID 2546 | Potency, µM (top dose mostly 53.6 µM), for the others: top-dose activity, negative = inhibition, most hits filed as inhibitors | Drosophila S2 Gal4-VP16 UAS-luciferase, luminescence, 20 h | 3.5% of 310,000 active;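 further: Gal4-VP16 expression switched on by copper sulfate through the metallothionein promoter; nearly all actives have a fitted effect of over 50% in size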
PLK1 PBD block: inhibitors of human PLK1 polo-box domain binding. P53350. Plk1 PBD binding of FITC phosphopeptide, fluorescence polarization. Potency, µM, inactives show max response, negative = inhibition, usual class: inhibitors. 2.8% of 360,000 active. AID 720504; further: series mostly up to about 57 µM; nearly all actives have a fitted effect of over 65% in size
RORgamma inh: inhibitors of mouse ROR gamma transcriptional activity. 5.4% of 310,000 active. Drosophila S2 Gal4-RORgamma UAS-luciferase reporter, 20 h. AID 2551. Potency, µM (series often up to 53.6 µM), for the others: top-dose activity change, negative = inhibition, hits mostly inhibitors. P51450; further: nearly all actives have a fitted effect of over 60% in size
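Stable Schneider cell line, Gal4 DNA-binding domain fused to ROR gamma, UAS-luciferase. Cmpd 1 hr RT → CuSO4 700 uM final → 20 hr RT → luciferase reagent 10 min → luminescence.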
Sfp PPTase inh: blocks B. subtilis Sfp PPTase activity; Q9F4F7; Biochemical Sfp PPTase activity, qHTS; Potency, µM, for inactives: largest response in the series, negative = inhibition, actives largely listed as inhibitors; 3.5% of 310,000 active; AID 1490;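 further: the enzyme is Sfp with the accession as filed and its product quenches rhodamine fluorescence; 0% = enzyme reaction without inhibitor and -100% = no enzyme wells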
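After 15 min at room temperature with compound, 15 nM Sfp received 5 uM rhodamine-CoA plus 12.5 uM BHQ-2-ybbR (50 mM Hepes pH 7.6, 10 mM MgCl2). Rate came from the fluorescence difference over 30 min, ex 525/em 598 nm.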
* hit, by the source's call; ? = inconclusive; / = not tested or not shown; [ ] = dose if it differs, or a comment. Unless noted, the call rests on the fitted dose curve; in most records, active means well fitted curve in the direction sought with a large enough effect; inconclusive means small, poorly fitted or top-dose-only effect, or another doubt; inactive means no such curve, though single readings can be large; an effect the other way counts as inactive or inconclusive. Unless noted, on the % scale 0 is the no-effect control and ±100 the full control effect; potency means the concentration at half of the fitted maximal effect.

SMILES	ALDH1A1 inh	Gal4-VP16 FLuc	PLK1 PBD block	RORgamma inh	Sfp PPTase inh
COC(=O)N1CC(c2ccccc2)CC1=O (stereo not drawn)	13.6%	-1.1%	-1.3%	-19.2%	10.5%
Cc1ccc(N2C(=O)CC(Sc3nccc(C)n3)C2=O)cc1 (stereo not drawn)	/	?	-4.2%	17.8µM*	10.2%
COc1cccc(C2CC(c3ccc(Cl)cc3Cl)Nc3nc(N)nn32)c1 (stereo not drawn)	9.1%	-15.0%	?	10.9%	7.3%
CN(NC(=O)NN(C)C(=O)c1ccccc1)C(=O)c1ccccc1	/	/	1.1%	/	/
Cc1ccc(NC(=O)CN2CCOCC2)cc1S(=O)(=O)N1CCCCC1	/	/	5.0%	/	/
COc1ccc(C(=O)COC(=O)CN2C(=O)C3C4C=CC(C5CC45)C3C2=O)cc1 (stereo not drawn)	12.6µM*	-0.4%	-4.3%	5.5%	7.6%
NCCCC[C@H](NC(=O)[C@@H](Cc1ccccc1)NC(=O)[C@H](Cc1c[nH]c2ccccc12)NC(=O)[C@@H](CCCCN)NC(=O)[C@@H](Cc1c[nH]c2ccccc12)NC(=O)[C@@H](N)Cc1cnc[nH]1)C(N)=O	/	4.1%	/	12.3%	6.2%
CCOC(=O)c1sc(NC(=O)CN2C(=O)NC3(CCC(C)CC3)C2=O)c(C(=O)OCC)c1C (stereo not drawn)	/	/	1.5%	/	/
COc1ccc(C2=NN(CN3C(=O)C(=O)c4ccccc43)C(c3ccc(Br)cc3)C2)cc1 (stereo not drawn)	0.282µM*	4.6%	-13.9%	23.6%	3.2%
O=C(O)c1cc2n(n1)C(C(F)(F)F)CC(C1CC1)N2 (stereo not drawn)	/	1.1%	23.8µM*	4.8%	1.9%
O=C(/C=C/c1ccccc1)OCCCCN=C1NS(=O)(=O)c2ccccc21	-1.7%	-17.8%	26.7µM*	27.1%	4.5%
c1ccc(-c2cnc(SCCN3CCOCC3)n2CC2CCCO2)cc1 (stereo not drawn)	10µM*	0.1%	-1.3%	-37.6%	-19.7%
COc1cc(C(=S)N2CCOCC2)cc(OC)c1OC(=O)Cc1ccc(F)cc1	28.2µM*	-2.8%	7.52µM*	18.9%	44.7µM*
Cc1c(C)n(CCc2ccccc2)c2ncnc(NN)c12	/	?	-10.2%	-16.7%	-19.1%
COc1ccc(S(=O)(=O)N(CCCN2CCOCC2)Cc2cccc3ccccc23)cc1	6.31µM*	-27.2%	-8.3%	?	?
Cc1ccc(S(=O)(=O)Nc2ccc(S(=O)(=O)N3CCCC3)cc2)cc1	0.562µM*	-4.9%	-1.2%	28.6%	-16.5%
Cc1cc(NCc2ccccn2)n2nc(C)c(-c3ccccc3)c2n1	?	0.316µM*	-1.5%	0.708µM*	-0.7%
COc1ccc(Cn2nnnc2CN2CCC(O)(c3ccccc3F)CC2)cc1	8.91µM*	-20.4%	-4.9%	-1.0%	-1.0%
Cc1ccc(SCC(=O)Nc2nnc(C(C)(C)C)s2)cc1	/	-16.2%	21.2µM*	7.8%[1.91 µM]	-2.3%
CSCC[C@H](NC(=O)[C@H](CC(C)C)NC(=O)[C@@H]1CCCN1C(=O)[C@H](Cc1ccccc1)NC(=O)[C@H](Cc1ccccc1)NC(=O)[C@H](CCC(N)=O)NC(=O)[C@H](CCC(N)=O)NC(=O)[C@@H]1CCCN1C(=O)[C@H](CCCCN)NC(=O)[C@@H]1CCCN1C(=O)[C@@H](N)CCCN=C(N)N)C(N)=O	/	-8.3%	/	0.1%	0.7%
Cc1cccc(OC(=O)Nc2ccc(C(=O)O)c(O)c2)c1	/	/	-28.5%	/	/
CCOc1cc(OCC)cc(C(=O)NCCN2CCC(n3c(=O)[nH]c4ccccc43)CC2)c1	/	/	-4.5%	/	/
CC(=O)c1cccc(OCC(=O)Nc2cccc(C(=O)Nc3c(C)n(C)n(-c4ccccc4)c3=O)c2)c1	/	/	18.9µM*	/	/
CCCC(=O)NC(c1ccc(Cl)cc1Cl)c1ccc2cccnc2c1O (stereo not drawn)	/	2µM*	5.6%	5.62µM*	25.9%
COc1ccc(CCNC(=O)/C=C/c2ccco2)cc1OC	/	0.9%	-24.2%	12.7%	44.7µM*
SMILES	ALDH1A1 inh	Gal4-VP16 FLuc	PLK1 PBD block	RORgamma inh	Sfp PPTase inh
COc1ccc(C(=O)Oc2cc(/C=N/NC(N)=S)ccc2OC)cc1	-13.8%	22.4µM*	-10.8%	11.2µM*	10.6%
Cc1ccc(-c2cc(C(F)F)nc(S(C)(=O)=O)n2)cc1	?	?	-28.5%	10µM*	14.4%
O=Cc1ccc2c(c1)OCCOCCOCCOCCO2	/	/	-0.9%	/	/
CCN(CC)CCCN=Cc1c(-c2ccccc2)[nH]n(-c2nc3ccccc3s2)c1=O	/	-7.4%	-10.1%	?	-2.7%
COc1cc(Cl)nn(-c2ccccc2)c1=O	-0.9%	1.8%	-0.4%	9.7%	0.1%
CC(=O)NCCOc1nc(N(C)C)nc(N2CCOCC2)n1	-4.6%	-6.5%	-1.9%	0.3%	17.6%
CCCNC(=O)c1cc(C2CCCCN2S(=O)(=O)c2ccccc2)on1 (stereo not drawn)	/	/	-2.6%	/	/
COc1ccccc1/C=C/C=c1\sc2nc(=O)c(Cc3ccccc3)nn2c1=O	/	-25.2%	?	0.9%	56.2µM*
COC(=O)Cc1ccc2sc(-c3ccccc3)nc2c1	3.9%	15.8µM*	-0.7%	?	?
C[C@H](NC(=O)c1[nH]cnc1C(=O)Nc1ccc(CNC(=O)OC(C)(C)C)cc1)C(=O)OC(C)(C)C	/	?	21.2µM*	8.91µM*	27.1%
CCCNC(=O)CSc1nnc(-c2ccco2)n1C	-3.5%	1.5%	2.67µM*	-11.9%	9.8%
O=C(Nc1ccccc1)c1ccsc1	-6.0%	-6.6%	4.8%	-5.5%	14.2%
CCN(Cc1ccncc1)C(=O)c1cc(COc2ccc(F)cc2Cl)on1	/	-4.2%	-3.1%	-4.0%	7.3%
C=CCCCCCCCCC(=O)Nc1ncccn1	/	-0.2%	11.9µM*	2.3%	21.4%
CCOC(=O)c1ccc2nc(C(F)(F)F)[nH]c(=O)c2c1	?	1.9%	26.7µM*	42.5%	5.2%
c1ccc(C(NCCNC(c2ccccc2)c2ccccc2)c2ccccc2)cc1	-3.5%	?	0.5%	12.6µM*	?
Cc1cc(C)nc(-n2nc(C)c(Sc3ccc(F)cc3)c2N)n1	-0.3%	3.98µM*	?	2.24µM*	-26.7%
COC(=O)N1C(=O)[C@@](Cc2ccccc2)(c2ccccc2)N1C(=O)OC	/	-2.1%	29.9µM*	?	-4.0%
O=C(Nc1ccc(S(=O)(=O)Nc2ncccn2)cc1)c1ccc2ncsc2c1	7.08µM*	1.8%	-23.7%	20.7%	?
CCCN1CCN(C(=O)c2ccc(CS(=O)c3ccc(Cl)cc3)o2)CC1 (stereo not drawn)	/	-8.2%	-6.8%	-28.0%	21.2%
C/C(=N/NC(=O)CNC(=O)C1COc2ccccc2O1)c1ccc2c(c1)OCCO2 (stereo not drawn)	-15.0%	-0.2%	-12.0%	25.3%	8.1%
Clc1ccc(CSc2ncnc3c2ncn3[C@@H]2CCCCO2)cc1	3.3%[13.5 µM]	/	/	/	/
CC(O)/C=C/c1ccc2ccccc2n1 (stereo not drawn)	-1.0%	-5.3%	-10.9%	?	16.0%
CCOC(=O)c1sc2nc(C)nc(SC(C)C(=O)NC3CC3)c2c1C (stereo not drawn)	/	/	0.1%	/	/
S=C(NCC1CCCO1)Nc1cccc2ccccc12 (stereo not drawn)	-15.0%	?	-12.8%	7.08µM*	13.7%
CCC(C)c1ccccc1NC(=O)C(C)NCCN(C)C (stereo not drawn)	/	-6.7%	-2.8%	-0.5%	79.4µM*
CCCC(=O)NC(c1ccc(OC)c(OC)c1)c1c(O)ccc2ccccc12 (stereo not drawn)	11.5%	-0.5%	-4.3%	31.4%	2.8%

From PubChem BioAssay
